Drawing on publication PMC7862700, “An all-to-all approach to the identification of sequence-specific readers for epigenetic DNA modifications on cytosine”, this text covers binding signal for one sequence.

What all share (test): DAPPL (digital affinity profiling via proximity ligation, sequencing); 10 mM Tris-HCl pH 7.5, 50 mM NaCl, 1 mM DTT, 4% glycerol, room temperature, 30 min; GST-TFs on glutathione beads, 16-mer random dsDNA library, 0.1% formaldehyde crosslink after washing; high values mean tight binding
Conditions in all cases: protein: recombinant; tags: N-terminal GST; dsDNA, one strand shown

One experiment addresses T1, FLI1 (Homo sapiens, UniProt Q01543 1-452).
T1 sequence: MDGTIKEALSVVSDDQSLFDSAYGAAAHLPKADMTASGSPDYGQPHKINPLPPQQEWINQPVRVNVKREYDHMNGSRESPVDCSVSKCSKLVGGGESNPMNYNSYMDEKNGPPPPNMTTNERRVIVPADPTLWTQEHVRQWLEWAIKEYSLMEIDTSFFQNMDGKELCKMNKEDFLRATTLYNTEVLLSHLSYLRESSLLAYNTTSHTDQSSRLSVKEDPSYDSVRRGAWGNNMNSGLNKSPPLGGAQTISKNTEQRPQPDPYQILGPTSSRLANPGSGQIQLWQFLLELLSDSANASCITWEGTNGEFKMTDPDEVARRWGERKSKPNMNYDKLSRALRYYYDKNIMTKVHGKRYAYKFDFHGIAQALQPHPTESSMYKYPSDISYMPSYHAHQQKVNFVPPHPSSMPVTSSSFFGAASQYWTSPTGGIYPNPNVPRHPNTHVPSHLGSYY
In outline: (§1)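 Each value of binding signal is a hexamer's read frequency for a factor divided by the same hexamer's frequency in the tag-only sample. Barcoded, bead-captured GST fusions of human transcription factors made in yeast were pooled with that sample and incubated with 200 nmole of a random double-stranded 16-mer DNA library in Tris/NaCl/DTT/glycerol buffer at room temperature for 30 min. Washing, 0.1% formaldehyde crosslinking, proximity ligation, PCR and Illumina NextSeq500 sequencing followed.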

Another experiment addresses T2, ELK1 (Homo sapiens, UniProt P19419 1-428).
T2 sequence: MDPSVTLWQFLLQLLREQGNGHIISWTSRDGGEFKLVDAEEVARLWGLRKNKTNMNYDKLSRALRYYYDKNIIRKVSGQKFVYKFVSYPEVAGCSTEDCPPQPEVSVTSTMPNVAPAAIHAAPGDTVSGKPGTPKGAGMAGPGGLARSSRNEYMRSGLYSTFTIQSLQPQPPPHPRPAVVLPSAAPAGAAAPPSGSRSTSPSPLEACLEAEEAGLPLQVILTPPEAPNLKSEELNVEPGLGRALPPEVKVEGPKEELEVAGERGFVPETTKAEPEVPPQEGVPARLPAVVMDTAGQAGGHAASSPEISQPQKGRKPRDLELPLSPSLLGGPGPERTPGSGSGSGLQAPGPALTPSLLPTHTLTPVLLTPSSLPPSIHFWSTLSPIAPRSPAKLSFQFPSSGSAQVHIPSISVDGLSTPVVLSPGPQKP
In outline: as §1

The target in another experiment is T3, GABPA (Homo sapiens, UniProt Q06546 1-454).
T3 sequence: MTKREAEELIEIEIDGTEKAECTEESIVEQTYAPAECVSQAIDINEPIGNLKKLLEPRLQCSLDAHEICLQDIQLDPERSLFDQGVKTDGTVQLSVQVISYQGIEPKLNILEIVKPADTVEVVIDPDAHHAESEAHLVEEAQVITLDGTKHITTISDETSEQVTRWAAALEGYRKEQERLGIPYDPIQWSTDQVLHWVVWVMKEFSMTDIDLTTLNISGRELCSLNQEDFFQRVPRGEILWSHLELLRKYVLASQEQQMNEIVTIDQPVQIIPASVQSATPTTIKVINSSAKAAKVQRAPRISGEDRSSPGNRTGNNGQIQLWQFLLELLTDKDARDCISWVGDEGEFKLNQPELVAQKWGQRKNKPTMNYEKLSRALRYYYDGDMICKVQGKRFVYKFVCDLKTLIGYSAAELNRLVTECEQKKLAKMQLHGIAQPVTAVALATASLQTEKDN
The method, boiled down:
as §1

A further experiment deals with T4, ERG (Homo sapiens, UniProt P11308 1-479).
T4 sequence: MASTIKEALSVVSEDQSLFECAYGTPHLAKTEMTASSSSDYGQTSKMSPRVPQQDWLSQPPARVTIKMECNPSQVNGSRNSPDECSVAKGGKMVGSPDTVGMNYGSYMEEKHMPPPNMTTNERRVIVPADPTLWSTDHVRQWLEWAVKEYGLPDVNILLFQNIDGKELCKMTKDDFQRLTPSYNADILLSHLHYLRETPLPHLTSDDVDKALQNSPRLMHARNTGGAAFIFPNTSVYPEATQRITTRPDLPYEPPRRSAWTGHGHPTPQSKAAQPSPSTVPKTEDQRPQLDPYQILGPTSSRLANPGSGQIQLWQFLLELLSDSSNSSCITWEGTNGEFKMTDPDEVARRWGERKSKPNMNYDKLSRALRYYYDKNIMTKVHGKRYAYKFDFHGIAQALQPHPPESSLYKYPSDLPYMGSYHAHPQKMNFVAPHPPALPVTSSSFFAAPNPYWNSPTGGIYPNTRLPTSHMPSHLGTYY
In outline: as §1

The next experiment concerns the target ELF1 (Homo sapiens, UniProt P32519 1-619). The method, boiled down: as §1
In the next experiment the target is T5, EHF (Homo sapiens, UniProt Q9NZC4 1-300).
T5 sequence: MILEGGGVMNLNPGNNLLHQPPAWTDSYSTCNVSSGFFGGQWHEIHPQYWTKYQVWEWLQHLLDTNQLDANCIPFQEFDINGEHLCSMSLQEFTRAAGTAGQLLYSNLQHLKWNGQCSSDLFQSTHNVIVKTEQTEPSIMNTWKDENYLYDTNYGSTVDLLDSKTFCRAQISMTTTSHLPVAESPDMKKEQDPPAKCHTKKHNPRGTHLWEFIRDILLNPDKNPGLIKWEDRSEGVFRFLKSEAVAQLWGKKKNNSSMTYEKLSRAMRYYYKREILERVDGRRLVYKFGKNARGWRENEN
The method, boiled down:
as §1

The next experiment concerns the target SPI1 (Homo sapiens, UniProt P17947 1-270). The method, boiled down:
as §1

For another experiment, the target named is SPIB (Homo sapiens, UniProt Q01892 1-262). The method, boiled down: as §1
SPIB, sequence (Q01892 whole entry): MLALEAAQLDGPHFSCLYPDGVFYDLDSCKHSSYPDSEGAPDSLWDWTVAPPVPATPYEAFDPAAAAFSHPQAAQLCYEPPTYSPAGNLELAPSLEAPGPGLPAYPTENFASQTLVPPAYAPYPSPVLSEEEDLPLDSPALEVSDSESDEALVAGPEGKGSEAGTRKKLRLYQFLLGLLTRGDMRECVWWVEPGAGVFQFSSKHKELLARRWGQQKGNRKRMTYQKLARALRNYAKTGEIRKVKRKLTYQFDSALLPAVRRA
The target of the next experiment is T6, ELK3 (Homo sapiens, UniProt P41970 1-407).
T6 sequence: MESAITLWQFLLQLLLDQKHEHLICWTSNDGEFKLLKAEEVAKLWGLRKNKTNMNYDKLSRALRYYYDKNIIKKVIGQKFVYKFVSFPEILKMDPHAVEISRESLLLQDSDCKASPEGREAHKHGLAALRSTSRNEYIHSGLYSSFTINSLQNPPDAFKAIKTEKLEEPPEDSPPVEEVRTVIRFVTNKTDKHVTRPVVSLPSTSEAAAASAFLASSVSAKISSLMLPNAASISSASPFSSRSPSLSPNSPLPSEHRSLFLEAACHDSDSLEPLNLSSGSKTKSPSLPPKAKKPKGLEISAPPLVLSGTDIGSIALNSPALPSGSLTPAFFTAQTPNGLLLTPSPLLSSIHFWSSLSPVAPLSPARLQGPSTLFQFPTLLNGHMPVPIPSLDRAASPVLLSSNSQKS
In outline: as §1

A further experiment addresses T7, FEV (Homo sapiens, UniProt Q99581 1-238).
T7 sequence: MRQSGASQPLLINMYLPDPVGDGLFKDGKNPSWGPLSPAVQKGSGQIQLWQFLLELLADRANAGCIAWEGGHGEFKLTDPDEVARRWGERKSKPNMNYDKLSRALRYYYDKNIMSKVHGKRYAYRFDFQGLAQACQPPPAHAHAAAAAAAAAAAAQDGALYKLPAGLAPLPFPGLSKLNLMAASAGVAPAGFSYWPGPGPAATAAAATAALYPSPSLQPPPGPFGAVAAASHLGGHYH
In outline:
as §1

In another experiment the target is ETV5 (Homo sapiens, UniProt P41161 1-510). The method, boiled down:
as §1

A further experiment concerns the target T8, SPIC (Homo sapiens, UniProt Q8N5J4 1-248).
T8 sequence: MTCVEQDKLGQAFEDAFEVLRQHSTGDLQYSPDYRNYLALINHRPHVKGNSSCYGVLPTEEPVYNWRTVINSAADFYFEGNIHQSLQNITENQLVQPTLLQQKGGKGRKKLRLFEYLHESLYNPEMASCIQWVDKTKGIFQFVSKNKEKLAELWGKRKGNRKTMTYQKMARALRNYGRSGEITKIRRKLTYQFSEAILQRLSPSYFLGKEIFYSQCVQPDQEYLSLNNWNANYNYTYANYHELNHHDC
The method, boiled down: as §1

Another experiment concerns the target ELF4 (Homo sapiens, UniProt Q99607 1-663). In outline: as §1
The next experiment deals with T9, ELK4 (Homo sapiens, UniProt P28324-2 1-405).
T9 sequence: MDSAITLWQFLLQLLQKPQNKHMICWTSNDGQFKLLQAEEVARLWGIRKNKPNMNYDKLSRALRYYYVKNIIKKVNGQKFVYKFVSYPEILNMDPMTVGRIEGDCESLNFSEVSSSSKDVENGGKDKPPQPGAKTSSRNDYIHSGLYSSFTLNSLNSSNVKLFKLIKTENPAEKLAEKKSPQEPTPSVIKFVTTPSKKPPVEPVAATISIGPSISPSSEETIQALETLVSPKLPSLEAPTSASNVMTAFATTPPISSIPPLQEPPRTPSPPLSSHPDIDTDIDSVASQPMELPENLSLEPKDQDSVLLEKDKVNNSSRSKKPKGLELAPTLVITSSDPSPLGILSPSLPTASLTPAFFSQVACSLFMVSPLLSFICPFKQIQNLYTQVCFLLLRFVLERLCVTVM
In outline:
as §1

The target in another experiment is T10, ETV2 (Homo sapiens, UniProt O00321 1-342).
T10 sequence: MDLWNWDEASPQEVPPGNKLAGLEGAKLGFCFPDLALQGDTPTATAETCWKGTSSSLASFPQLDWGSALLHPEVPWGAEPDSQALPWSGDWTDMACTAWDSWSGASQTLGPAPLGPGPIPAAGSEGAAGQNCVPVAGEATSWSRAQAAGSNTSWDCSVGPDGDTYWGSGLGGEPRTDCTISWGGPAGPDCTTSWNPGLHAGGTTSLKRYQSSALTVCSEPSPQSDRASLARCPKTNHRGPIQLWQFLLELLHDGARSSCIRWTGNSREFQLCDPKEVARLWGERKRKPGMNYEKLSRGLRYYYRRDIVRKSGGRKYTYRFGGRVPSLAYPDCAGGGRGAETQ
In outline:
as §1

The next experiment deals with T11, ELF3 (Homo sapiens, UniProt P78545 1-371).
T11 sequence: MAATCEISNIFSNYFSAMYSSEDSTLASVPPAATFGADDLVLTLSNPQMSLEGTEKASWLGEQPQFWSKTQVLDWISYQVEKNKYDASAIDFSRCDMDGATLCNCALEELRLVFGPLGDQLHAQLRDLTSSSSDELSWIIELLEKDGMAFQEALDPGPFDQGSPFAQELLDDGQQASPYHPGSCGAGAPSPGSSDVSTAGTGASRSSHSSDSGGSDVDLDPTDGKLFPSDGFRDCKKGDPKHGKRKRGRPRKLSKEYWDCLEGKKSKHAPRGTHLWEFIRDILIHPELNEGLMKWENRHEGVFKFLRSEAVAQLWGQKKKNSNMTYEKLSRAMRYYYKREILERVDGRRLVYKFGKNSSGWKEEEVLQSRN
The method, boiled down:
as §1

In a further experiment the target is ETV1 (Homo sapiens, UniProt P50549 1-477). The method, boiled down:
as §1

ELF4, sequence (Q99607 whole entry): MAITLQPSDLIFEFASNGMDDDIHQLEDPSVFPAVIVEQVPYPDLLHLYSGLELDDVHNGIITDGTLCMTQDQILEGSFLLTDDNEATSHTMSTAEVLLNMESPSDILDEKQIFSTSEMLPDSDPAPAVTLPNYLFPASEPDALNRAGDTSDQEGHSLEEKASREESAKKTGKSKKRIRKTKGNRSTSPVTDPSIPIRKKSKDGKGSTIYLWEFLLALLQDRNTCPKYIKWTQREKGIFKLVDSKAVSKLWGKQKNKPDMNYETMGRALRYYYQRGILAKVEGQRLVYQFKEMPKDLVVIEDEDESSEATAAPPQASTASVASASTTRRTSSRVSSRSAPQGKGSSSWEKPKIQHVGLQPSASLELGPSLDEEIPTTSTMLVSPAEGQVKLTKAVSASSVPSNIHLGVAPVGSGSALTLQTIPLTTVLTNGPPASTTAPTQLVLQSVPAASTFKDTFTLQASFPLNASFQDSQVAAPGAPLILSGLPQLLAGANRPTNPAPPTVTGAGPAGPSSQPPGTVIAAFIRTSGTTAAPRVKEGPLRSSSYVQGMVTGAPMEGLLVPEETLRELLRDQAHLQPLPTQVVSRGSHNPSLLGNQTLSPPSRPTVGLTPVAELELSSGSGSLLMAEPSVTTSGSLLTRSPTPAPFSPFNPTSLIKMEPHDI
ETV5, sequence (P41161 whole entry): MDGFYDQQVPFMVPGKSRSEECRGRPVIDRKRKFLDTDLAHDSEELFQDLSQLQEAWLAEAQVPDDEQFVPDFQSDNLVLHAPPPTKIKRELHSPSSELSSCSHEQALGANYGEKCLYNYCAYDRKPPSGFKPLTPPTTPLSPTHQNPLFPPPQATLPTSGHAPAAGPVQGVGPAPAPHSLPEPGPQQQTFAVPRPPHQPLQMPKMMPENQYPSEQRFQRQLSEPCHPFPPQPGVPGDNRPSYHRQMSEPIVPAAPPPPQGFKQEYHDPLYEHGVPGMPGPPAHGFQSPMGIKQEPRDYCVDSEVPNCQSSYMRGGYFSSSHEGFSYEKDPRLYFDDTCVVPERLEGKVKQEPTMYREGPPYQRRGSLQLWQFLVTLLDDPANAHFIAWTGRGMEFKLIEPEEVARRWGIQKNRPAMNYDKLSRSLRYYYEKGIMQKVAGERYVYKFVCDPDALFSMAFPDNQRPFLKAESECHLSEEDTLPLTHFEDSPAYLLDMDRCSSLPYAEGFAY
ELF1, sequence (P32519 whole entry): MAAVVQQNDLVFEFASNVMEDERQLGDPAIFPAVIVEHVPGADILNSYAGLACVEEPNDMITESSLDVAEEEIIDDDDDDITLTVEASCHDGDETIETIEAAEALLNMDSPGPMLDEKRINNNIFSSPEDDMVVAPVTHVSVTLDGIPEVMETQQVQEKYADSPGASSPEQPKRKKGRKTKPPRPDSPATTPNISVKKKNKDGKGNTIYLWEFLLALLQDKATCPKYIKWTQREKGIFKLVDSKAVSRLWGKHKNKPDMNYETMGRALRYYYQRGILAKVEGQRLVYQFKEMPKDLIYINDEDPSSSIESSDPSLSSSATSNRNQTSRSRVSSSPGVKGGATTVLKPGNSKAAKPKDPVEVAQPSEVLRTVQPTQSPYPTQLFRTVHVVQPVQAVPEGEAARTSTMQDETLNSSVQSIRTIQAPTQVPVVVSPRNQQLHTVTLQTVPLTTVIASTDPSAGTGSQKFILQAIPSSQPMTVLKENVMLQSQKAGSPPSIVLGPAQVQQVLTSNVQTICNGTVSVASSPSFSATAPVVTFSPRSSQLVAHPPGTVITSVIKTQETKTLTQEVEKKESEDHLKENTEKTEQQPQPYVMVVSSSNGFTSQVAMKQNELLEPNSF
ETV1, sequence (P50549 whole entry): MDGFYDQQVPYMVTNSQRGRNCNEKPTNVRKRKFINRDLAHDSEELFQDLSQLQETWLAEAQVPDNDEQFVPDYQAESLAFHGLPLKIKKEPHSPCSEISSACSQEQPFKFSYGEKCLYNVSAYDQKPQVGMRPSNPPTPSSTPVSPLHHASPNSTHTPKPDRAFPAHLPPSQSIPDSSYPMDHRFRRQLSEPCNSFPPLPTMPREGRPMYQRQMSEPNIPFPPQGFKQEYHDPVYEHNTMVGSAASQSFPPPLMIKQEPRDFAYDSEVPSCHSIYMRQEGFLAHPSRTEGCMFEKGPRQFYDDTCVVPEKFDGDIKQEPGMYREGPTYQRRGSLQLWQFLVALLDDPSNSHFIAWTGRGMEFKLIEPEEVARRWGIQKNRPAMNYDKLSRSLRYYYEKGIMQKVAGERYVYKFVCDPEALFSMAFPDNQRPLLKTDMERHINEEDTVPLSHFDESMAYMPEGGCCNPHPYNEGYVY

As for CATCCG, the binding signal with FLI1 was 2.09 fold enrichment (6-mer frequency, TF over GST control); in the experiment with ELK1 it was 2.2 fold enrichment (6-mer frequency, TF over GST control); with GABPA it was 1.86 fold enrichment (6-mer frequency, TF over GST control); in the experiment with ERG, 2.45 fold enrichment (6-mer frequency, TF over GST control); in the experiment with ELF1, 1.86 fold enrichment (6-mer frequency, TF over GST control); with EHF, 2.19 fold enrichment (6-mer frequency, TF over GST control). The binding signal with SPI1 is 2.01 fold enrichment (6-mer frequency, TF over GST control); with SPIB it was 2.29 fold enrichment (6-mer frequency, TF over GST control); in the experiment with ELK3, 2.5 fold enrichment (6-mer frequency, TF over GST control); in the experiment with FEV, 2.77 fold enrichment (6-mer frequency, TF over GST control); in the experiment with ETV5, 2.19 fold enrichment (6-mer frequency, TF over GST control); with SPIC, 2.11 fold enrichment (6-mer frequency, TF over GST control). The binding signal is 1.82 fold enrichment (6-mer frequency, TF over GST control) with ELF4; 1.71 fold enrichment (6-mer frequency, TF over GST control) in the experiment with ELK4; 2.11 fold enrichment (6-mer frequency, TF over GST control) with ETV2; 1.9 fold enrichment (6-mer frequency, TF over GST control) in the experiment with ELF3; 2.19 fold enrichment (6-mer frequency, TF over GST control) in the experiment with ETV1.
